Laboratory results published in article PMC4336329 (PLoS ONE, 2015).
Out of some 310,000 compounds screened, about 14,000 (4.5%) showed an effect of 50% or more. Effects have a minus sign here. For the sample, strong results were picked, then their nearest neighbours and some compounds at random.
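Also: peak tail current of the secondary pulse compared with the same well before compound.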

What follows are compounds tested against human ether-à-go-go-related gene (hERG) potassium channel (human, UniProt Q12809) (assay: primary screen, population patch clamp on CHO cells stably expressing hERG; higher = less effect of the substance).
Sequence of human ether-à-go-go-related gene (hERG) potassium channel (Q12809 whole entry, looked up): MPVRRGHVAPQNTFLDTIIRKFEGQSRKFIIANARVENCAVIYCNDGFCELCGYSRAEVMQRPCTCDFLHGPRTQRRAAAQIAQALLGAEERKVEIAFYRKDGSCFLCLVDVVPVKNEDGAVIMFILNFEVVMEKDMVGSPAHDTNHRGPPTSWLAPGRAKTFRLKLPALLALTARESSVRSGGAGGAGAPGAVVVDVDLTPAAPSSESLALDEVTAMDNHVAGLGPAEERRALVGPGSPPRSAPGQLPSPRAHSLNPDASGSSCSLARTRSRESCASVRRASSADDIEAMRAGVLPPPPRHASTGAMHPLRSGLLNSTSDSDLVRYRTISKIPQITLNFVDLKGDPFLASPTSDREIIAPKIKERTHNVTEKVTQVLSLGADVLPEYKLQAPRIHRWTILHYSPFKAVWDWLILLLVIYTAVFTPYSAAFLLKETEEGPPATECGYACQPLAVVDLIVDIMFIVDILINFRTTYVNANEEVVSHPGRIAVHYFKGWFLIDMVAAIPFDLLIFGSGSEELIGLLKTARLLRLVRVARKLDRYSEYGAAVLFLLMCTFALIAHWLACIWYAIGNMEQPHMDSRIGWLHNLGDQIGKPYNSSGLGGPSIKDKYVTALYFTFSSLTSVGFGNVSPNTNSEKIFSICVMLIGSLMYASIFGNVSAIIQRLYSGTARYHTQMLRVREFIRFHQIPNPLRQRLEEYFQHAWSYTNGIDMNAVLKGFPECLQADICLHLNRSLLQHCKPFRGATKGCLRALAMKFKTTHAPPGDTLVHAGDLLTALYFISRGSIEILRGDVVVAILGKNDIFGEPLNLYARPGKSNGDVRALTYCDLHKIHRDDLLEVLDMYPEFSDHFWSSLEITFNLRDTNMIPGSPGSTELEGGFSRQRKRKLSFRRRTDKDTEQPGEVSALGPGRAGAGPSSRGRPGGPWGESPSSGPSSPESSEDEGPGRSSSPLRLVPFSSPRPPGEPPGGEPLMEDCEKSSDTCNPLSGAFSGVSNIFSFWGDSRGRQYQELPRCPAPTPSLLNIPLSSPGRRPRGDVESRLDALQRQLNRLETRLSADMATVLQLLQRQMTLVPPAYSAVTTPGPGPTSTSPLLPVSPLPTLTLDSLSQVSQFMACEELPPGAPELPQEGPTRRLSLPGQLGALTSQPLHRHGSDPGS
For `CCOC(=O)c1c(C=O)c(C)n(Cc2ccc(Cl)cc2)c1C`, the “hERG current change (%, negative = inhibition) at 10uM” value was -18.8%.
With `Cc1cc(C)n(-c2cc(N3CCN(C(=O)c4cccc(Br)c4)CC3)ccc2[N+](=O)[O-])n1` the “hERG current change (%, negative = inhibition) at 10uM” value was -67.6%.
`CCOC(=O)c1c(CSc2ccccc2)n(C)c2ccc(O)c(CN3CCOCC3)c12` was tested, and the “hERG current change (%, negative = inhibition) at 10uM” value was -46.3%.
`Cl.OC(COCC1COc2ccccc2O1)CN1CCCCC1` (stereo not shown) was tested, and the “hERG current change (%, negative = inhibition) at 10uM” value was -43.6%.
For `CCC(=O)NCc1ccc(-c2nc3ncccc3o2)cc1`, the “hERG current change (%, negative = inhibition) at 10uM” value was 13%.
In the case of `CCn1ncc([C@@H]2C[C@H]3CN(Cc4cccc(Cl)c4)C(=O)[C@]34CCCN24)c1C`, the “hERG current change (%, negative = inhibition) at 10uM” value is reported as -33%.
With `O=C(Oc1ccc(/C=N/Nc2ccccc2)cc1)c1ccccc1` the “hERG current change (%, negative = inhibition) at 10uM” value was 15.4%.
For `CCOc1ccc(CC(=O)NCC2(N3CCCCC3)CCCCC2)cc1`, the “hERG current change (%, negative = inhibition) at 10uM” value was -17%.
For `COc1ccc(N(C(=O)CNC(=O)c2ccco2)C(C(=O)NC2CCCC2)c2ccncc2)cc1` (stereo not shown), the “hERG current change (%, negative = inhibition) at 10uM” value was 13.1%.
`O=C(NCC1CC1)c1onc(CSc2ccc(F)cc2)c1C(=O)NCC1CC1` was tested, and the “hERG current change (%, negative = inhibition) at 10uM” value was -51.6%.
With `Cc1nc(SCC(=O)Nc2ccc(CN3CCCC3)cc2)c2c(C)c(C)sc2n1` the “hERG current change (%, negative = inhibition) at 10uM” value was -35.3%.
`O=C(Cc1ccccc1)NN1C(=O)c2ccccc2C1=O` was tested, and the “hERG current change (%, negative = inhibition) at 10uM” value was -9.37%.
For `O=C(c1cc2cc([N+](=O)[O-])ccc2oc1=O)N1CCOCC1`, the “hERG current change (%, negative = inhibition) at 10uM” value was -0.062%.
In the case of `COc1ccccc1C(=O)Nc1ccnn1C1CCN(C)CC1`, the “hERG current change (%, negative = inhibition) at 10uM” value is reported as -32.7%.
`Cc1ccc(NC(=O)CN2CCN(CCN=CC3=C(O)CC(c4ccc(C)cc4)CC3=O)CC2)cc1` (stereo not shown) was tested, and the “hERG current change (%, negative = inhibition) at 10uM” value was -45.3%.
With `Cc1nn(C)c(C)c1CNC(=O)Nc1ccc2c(c1)OCO2` the “hERG current change (%, negative = inhibition) at 10uM” value was 12%.
`Cc1ccc(CNC(=O)C2CCC(=O)N(CCc3ccc(Cl)cc3)C2)s1` (stereo not shown) was tested, and the “hERG current change (%, negative = inhibition) at 10uM” value was -69.4%.
For `CC(C(=O)O/N=C(\N)c1cccnc1)c1ccc([N+](=O)[O-])cc1` (stereo not shown), the “hERG current change (%, negative = inhibition) at 10uM” value was -56.8%.
For `O=C(NCCSCc1ccccc1)c1ccc(Cl)c(S(=O)(=O)N2CCOCC2)c1`, the “hERG current change (%, negative = inhibition) at 10uM” value was -50%.
With `Cc1c(/C=N/NC(N)=O)c2ccccn2c1C(=O)c1ccncc1.Cl` the “hERG current change (%, negative = inhibition) at 10uM” value was -54.9%.
For `CCCCn1nc(NC(=O)CC)c2cc3cc(OC)ccc3nc21`, the “hERG current change (%, negative = inhibition) at 10uM” value was -11.2%.
In the case of `CNC(=O)C(=O)NCC1CCCN1S(=O)(=O)c1cccs1` (stereo not shown), the “hERG current change (%, negative = inhibition) at 10uM” value is reported as 12.4%.
With `Cc1ccccc1CC(=O)Nc1ccc2c(C)cc(=O)oc2c1` the “hERG current change (%, negative = inhibition) at 10uM” value was -15.3%.
`COc1ccc(N2CCN(C(=O)c3ccc(SC)cc3OC)CC2)cc1` was tested, and the “hERG current change (%, negative = inhibition) at 10uM” value was -55.3%.
For `Cc1ccc(C(=O)Nc2cccc(C(F)(F)F)c2)cc1Nc1cncnc1.O=C(O)C(F)(F)F`, the “hERG current change (%, negative = inhibition) at 10uM” value was -74.3%.
In the case of `Cc1cc2nc(/N=C(\N)NC(=O)N3c4ccccc4Sc4ccccc43)nc(C)c2cc1C`, the “hERG current change (%, negative = inhibition) at 10uM” value is reported as -38.9%.
`Cc1ccc(-c2cc(-c3ccc(C)cc3)[n+](C)o2)cc1.[O-][Cl+3]([O-])([O-])[O-]` was tested, and the “hERG current change (%, negative = inhibition) at 10uM” value was -68.4%.
For `COc1ccc(NC(=S)NC(NC(=O)CCl)C(Cl)(Cl)Cl)c([N+](=O)[O-])c1` (stereo not shown), the “hERG current change (%, negative = inhibition) at 10uM” value was 17.2%.
With `CC(OC(=O)c1cccc(-n2cnnn2)c1)C(=O)Nc1cccc(Cl)c1` (stereo not shown) the “hERG current change (%, negative = inhibition) at 10uM” value was -2.88%.
`CCCCN(C)CCCNC(=O)C1CCC(CNS(=O)(=O)c2c(C)cc(C)cc2C)CC1` (stereo not shown) was tested, and the “hERG current change (%, negative = inhibition) at 10uM” value was -77.3%.
`CC(OC(=O)C1CC1)C(=O)Nc1ncc(Cl)cc1Cl` (stereo not shown) was tested, and the “hERG current change (%, negative = inhibition) at 10uM” value was 18.1%.
`COc1cccc(/C=C2\SC(=N)N(c3ccc(F)cc3)C2=O)c1` was tested, and the “hERG current change (%, negative = inhibition) at 10uM” value was 9.22%.
With `Cc1ccc(NC(=O)C2CCCN(C3=NS(=O)(=O)c4ccccc43)C2)c(O)c1` (stereo not shown) the “hERG current change (%, negative = inhibition) at 10uM” value was -33.6%.
`COc1ccc(OC)c(NC(=O)CCCNC(=O)c2ccc(Cl)cc2)c1` was tested, and the “hERG current change (%, negative = inhibition) at 10uM” value was -9.27%.
In the case of `CC1CCCC(NC(=O)CSc2ccc(F)cc2)C1C` (stereo not shown), the “hERG current change (%, negative = inhibition) at 10uM” value is reported as 18.7%.
With `COc1ccc(-c2nn(-c3ccccc3C)cc2CNC(C)c2cn(C)nc2C)cc1F` (stereo not shown) the “hERG current change (%, negative = inhibition) at 10uM” value was -1.99%.
`COc1ccc(OC)c(-c2cc(C(=O)NCCN3CCOCC3)no2)c1` was tested, and the “hERG current change (%, negative = inhibition) at 10uM” value was -5%.
`CN(C)CCN(C(=O)c1ccccc1Cl)c1nc2c(Cl)cccc2s1.Cl` was tested, and the “hERG current change (%, negative = inhibition) at 10uM” value was -34.1%.
`CC1CCN(C(=O)CSc2nc3ccccc3c(=O)n2Cc2ccc3c(c2)OCO3)CC1` was tested, and the “hERG current change (%, negative = inhibition) at 10uM” value was -13.6%.
`CC1(C)CC(=O)C2=C(C1)NC(=O)NC2c1ccccc1Cl` (stereo not shown) was tested, and the “hERG current change (%, negative = inhibition) at 10uM” value was 16.3%.
In the case of `OCCC1CN(Cc2ccccc2OC2CCCC2)CCN1Cc1ccsc1` (stereo not shown), the “hERG current change (%, negative = inhibition) at 10uM” value is reported as -68.7%.
For `Cc1c(Cl)cccc1NC(=S)NC(=O)c1cncc(Br)c1`, the “hERG current change (%, negative = inhibition) at 10uM” value was 17.6%.
In the case of `Cc1cccc(NC(=O)c2cc3ccccc3o2)c1`, the “hERG current change (%, negative = inhibition) at 10uM” value is reported as -19.8%.
